Data on 13 compounds can be found in PubChem BioAssay (NCATS).

Where “and” joins values, the source holds several entries; their conditions need not be identical. Identical values can stand only once. Results filed as inconclusive are left out. Calls of active or inactive are those of the source. Unless noted, no rule for the calls is given here.

Assay [1] can be described thus: qHTS Assay for Identifying Gametocytocidal Compounds (AID 743244; active = well fitted curve in the direction sought with a large enough effect; an effect the other way counts as inactive or inconclusive;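 also: % is scaled to controls: 0 for no effect and ±100 for the full control effect; actives lower the fluorescent signal which means gametocytes are killed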). The following applies: P. falciparum 3D7 stage III-V gametocytes, alamarBlue, 72 h; max response: stronger effect = lower value. The method in brief: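 Stage III–V gametocytes of P. falciparum 3D7 were seeded at 20,000 cells/well onto pre-dispensed compounds. After 72 h, 37 °C, 5% CO2, alamarBlue was added for another 24 h.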
Background: In qHTS, concentration-response curves come from the screen itself.

A short description of assay [2]: qHTS profiling of the MIPE4 collection as inhibitors of Plasmodium falciparum (3D7) proliferation (AID 743344).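 Also: scaled between DMSO vehicle wells and 0.29 µM artemisinin as full inhibition.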 Particulars: P. falciparum 3D7 in erythrocytes, SYBR Green DNA fluorescence, 72 h; at 28.5 µM (top of the series) unless noted. The method in brief:
(§1)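 Parasite DNA was quantified by SYBR Green I fluorescence (ex 485, em 535 nm) after overnight lysis in saponin/Triton buffer at room temperature. Cultures at 0.3% parasitemia and 2.5% hematocrit were first exposed to compound for 72 h at 37 C; signals were normalised to artemisinin (0.29 uM) and vehicle wells.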

A short description of assay [3]: qHTS profiling of the MIPE4 collection as inhibitors of Plasmodium falciparum (DD2) proliferation (Rep 2) (AID 743346). The following applies: P. falciparum Dd2 in erythrocytes, SYBR Green DNA, 72 h; at 28.5 µM (top of the series) unless noted. The method in brief: as §1
Assay [4] in a line: qHTS profiling of the MIPE4 collection as inhibitors of Plasmodium falciparum (HB3) proliferation (AID 743347).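 Also: plate controls were DMSO vehicle wells for no effect and artemisinin wells for full effect.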 The following applies: P. falciparum HB3 in erythrocytes, SYBR Green DNA, 72 h; at 28.5 µM (top of the series) unless noted. The method in brief:
as §1

Assay [5] in a line: High-throughput drug toxicity screening in the BPDCN cell line Gen2.2 (AID 1224824).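 Also: cells exposed to compounds for 48 h before reading.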 The following applies: Gen2.2 BPDCN cells; at 45.8 µM (top of the series) unless noted. The method in brief:
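Gen2.2 cells (500/well) in phenol red-free RPMI with 10% FBS were exposed to compounds for 48 h at 37 °C, 5% CO2. Viability was read by CellTiter-Glo luminescence and normalized to DMSO (100%) and 9.2 uM bortezomib (0%).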

Assay [6] is described as follows: qHTS profiling of the MIPE4 collection as inhibitors of Plasmodium falciparum (DD2) proliferation (AID 743345). The following applies: P. falciparum Dd2 in erythrocytes, SYBR Green DNA, 72 h; at 28.5 µM (top of the series) unless noted. The method in brief: as §1
The nature of assay [7]: qHTS assay for cell viability of HEK293 cells (AID 743288; active = well fitted curve in the direction sought with a large enough effect; an effect the other way counts as inactive or inconclusive; also: % is scaled to controls: 0 for no effect and ±100 for the full control effect; nearly all actives have a fitted effect of over 50% in size). The following applies: ATP luminescence (CellTiter-Glo), 18 h; max response: stronger effect = lower value. The method in brief: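 After 18 h compound exposure at 37 C, parental HEK293 cells (2,000/well) are lysed with CellTiter-Glo and luminescence is read following 30 min at room temperature.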
A short description of assay [8]: qHTS assay for cell viability of the p53RE-bla HCT-116 cell line (AID 743292; active = well fitted curve in the direction sought with a large enough effect; an effect the other way counts as inactive or inconclusive; also: % is scaled to controls: 0 for no effect and ±100 for the full control effect; nearly all actives have a fitted effect of over 55% in size). The method in brief: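 Readout: CellTiter-Glo luminescence after 30 min RT. Treatment: compounds in DMSO, 16 h, 37 C. Cells: CellSensor p53RE-bla HCT-116, 4,000/well, preincubated 5 h.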
The nature of assay [9]: qHTS profiling for inhibitors of Plasmodium falciparum (DD2) proliferation (AID 743323). The following applies: lower = more inhibition; at 28.7 µM (top of the series) unless noted. The method in brief:
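1536-well qHTS; infected RBCs 0.3% parasitemia/2.5% Hct final; cpd 72 h 37 C 5% CO2; lysis buffer + SYBR Green I, o/n RT dark; FI 485/535; norm. to 0.29 uM artemisinin and DMSO, plate-stack corrected.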

As for `COc1cc2nc(N3CCN(C(=O)C4CCCO4)CC3)nc(N)c2cc1OC` (stereo not given), in [1], the max response is -8.17% (inactive) and 12.4% (inactive). The compound also had a parasite growth, % of DMSO control in assay [2] of 30.8%. Besides, in assay [3], the parasite growth, % of control (lower = inhibition) is 46.2%. The growth, % of control in assay [4] was 11.3%. For the same compound, in [5], the cell viability, % of control (lower = more cytotoxic) worked out at 151%.
In the case of `CNC[C@@H](O)[C@@H](O)[C@H](O)[C@H](O)CO`, the parasite growth, % of DMSO control in [2] came to 65.8%. Also, the parasite growth, % of control (lower = inhibition) in assay [3] worked out at 82.7%. The compound also yielded a growth, % of control in assay [4] of 75.9%. Further, in assay [5], the cell viability, % of control (lower = more cytotoxic) came out at 216%.
On the same counts, the results for `Cc1cc(Cl)ccc1OCCCC(=O)NO` are 34.3%, 42.1%, 41.9% and 21.7%.
Regarding `COc1ccc(C2(C#N)CCC(C(=O)O)CC2)cc1OC1CCCC1` (stereo not given), in assay [1], the max response is 4.12% (inactive). The same compound registered a growth, % of control in assay [4] of 101%. For the same compound, the cell viability, % of control (lower = more cytotoxic) in assay [5] came to 129%.
With `CC(C)c1ccc2oc3nc(N)c(C(=O)O)cc3c(=O)c2c1`, the max response in assay [1] is 20.5% (inactive). The compound also had a parasite growth, % of DMSO control in assay [2] of 54.7%. This compound came in with a parasite growth, % of control (lower = inhibition) in assay [3] of 71.7%. Also, the growth, % of control in assay [4] stood at 74%. Besides, the cell viability, % of control (lower = more cytotoxic) in assay [5] stood at 98.6%.
On to `NCCCCNCCCN`, for which the max response in [1] is 11.2% (inactive). Besides, in assay [2], the parasite growth, % of DMSO control is 161%. The parasite growth remaining, % of DMSO control (lower = more inhibition) in assay [6] came out at 95.4%. This compound gave a parasite growth, % of control (lower = inhibition) in [3] of 90.4%. In assay [4], the growth, % of control was 577%. Further, the cell viability, % of control (lower = more cytotoxic) in assay [5] was 3.46%.
In turn, `Clc1ccc(C(Cn2ccnc2)OCc2ccc(Sc3ccccc3)cc2)c(Cl)c1` (stereo not given) returned a parasite growth, % of DMSO control in [2] of 5.64%. In [6], this compound gave a parasite growth remaining, % of DMSO control (lower = more inhibition) of 6.46%. This compound registered a parasite growth, % of control (lower = inhibition) in assay [3] of 18.3%. This compound also had a growth, % of control in assay [4] of 9.13%. Besides, the cell viability, % of control (lower = more cytotoxic) in [5] is 183%.
For the compound `COc1c(O)cc2c(c1O)[C@@H]1O[C@H](CO)[C@@H](O)[C@H](O)[C@H]1OC2=O`, in assay [1], the max response was 0.91% (inactive). Further, the parasite growth, % of DMSO control in assay [2] was 92.9%. In assay [3], this compound had a parasite growth, % of control (lower = inhibition) of 81.9%. The same compound gave a growth, % of control in [4] of 116%. Further, in assay [5], the cell viability, % of control (lower = more cytotoxic) was 123%.
For the compound `CC(=O)Nc1ccc(O)cc1`, the max response in [7] is -9.69% (inactive) and -0.289% (inactive). In assay [8], the Potency entry was “inactive”. Moreover, the cell viability, % of control (lower = more cytotoxic) in assay [5] was determined as 105%.
In the case of `CC1=C(C(=O)O)N2C(=O)[C@@H](NC(=O)[C@H](N)C3=CCC=CC3)[C@H]2SC1`, the max response in assay [1] was -5.14% (inactive). Besides, in [2], the parasite growth, % of DMSO control worked out at 79.3%. In [6], the parasite growth remaining, % of DMSO control (lower = more inhibition) came to 87.3%. Moreover, in [3], the parasite growth, % of control (lower = inhibition) was 74.3%. In assay [4], this compound had a growth, % of control of 51.2%.
Regarding `Cc1ccc(C(=O)c2cc(O)c(O)c([N+](=O)[O-])c2)cc1`, in assay [1], the max response is 2.67% (inactive). Besides, the parasite growth, % of DMSO control in [2] amounted to 82.6%. This compound also had a parasite growth remaining, % of DMSO control (lower = more inhibition) in assay [6] of 93.6%. In [3], this compound gave a parasite growth, % of control (lower = inhibition) of 82.4%.
Regarding `CCCc1cc(=O)[nH]c(=S)[nH]1`, the max response is 1.36% (inactive) in assay [1]; -1.41% (inactive) and 0.952% (inactive) in assay [7]. In addition, the Potency result in assay [8] is “inactive”. The same compound gave a parasite growth, % of DMSO control in [2] of 95.4%. For the same compound, the parasite growth remaining, % of DMSO control (lower = more inhibition) in assay [6] turned out to be 93.3%. Also, in assay [3], the parasite growth, % of control (lower = inhibition) came to 78.2%. The growth, % of control in assay [4] worked out at 103%.
For the compound `COc1cc2c(N3CCN(C(=O)Nc4ccc(OC(C)C)cc4)CC3)ncnc2cc1OCCCN1CCCCC1`, the activity, percent of control in [9] is 3.98%. For the same compound, in [2], the parasite growth, % of DMSO control was 4.84%. The parasite growth, % of control (lower = inhibition) in assay [3] turned out to be 12%. Further, the growth, % of control in [4] amounted to 3.25%.
